According to PubChem BioAssay (NCI):
This is part of a sample that, as a whole, favours compounds with a hit. Of some 79,000 tested, about 15% had one in any assay. Unmarked numbers belong to inactive results. Calls of active or inactive are those of the source. Rule as the data show it: active = growth inhibition above about 70%; inactive = the rest.

Key:
[1] = NCI Yeast Anticancer Drug Screen. Data for the rad50 strain (AID 155);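 also: 0% = growth of vehicle-only cultures of the same strain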; details: S. cerevisiae rad50 strain growth inhibition, stronger effect = higher value
Outline: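 Cells are treated with compound, grown, and their growth is then scored against vehicle-only cultures of the same repair-deficient yeast strain.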

[2] = NCI Yeast Anticancer Drug Screen. Data for the mec2-1 strain (AID 157); details: S. cerevisiae mec2-1 strain, stronger effect = higher value
Outline: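 Each compound was tested on mec2-1 yeast, a strain altered in DNA damage repair or cell cycle control. Growth inhibition is reported relative to vehicle.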

[3] = NCI Yeast Anticancer Drug Screen. Data for the sgs1 mgt1 strain (AID 161);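 also: 0% = growth of cultures given vehicle only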; details: S. cerevisiae sgs1 mgt1 strain, stronger effect = higher value
Outline: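 Mutant yeast exposed to compound; growth scored against vehicle-only wells.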

[4] = NCI Yeast Anticancer Drug Screen. Data for the cln2 rad14 strain (AID 165);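 also: 0% = growth equal to vehicle treated cultures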; details: S. cerevisiae cln2 rad14 strain, stronger effect = higher value
Outline: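 Test compounds were added to cln2 rad14 yeast cultures; inhibition of growth was then determined by comparison with vehicle treatment.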

[5] = NCI Yeast Anticancer Drug Screen. Data for the bub3 strain (AID 167); details: S. cerevisiae bub3 mutant strain, stronger effect = higher value
Outline: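 Part of a panel of yeast mutants defective in DNA damage repair or cell cycle regulation. Each strain is grown with compound, and inhibition is calculated relative to solvent-treated cultures.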

[6] = NCI Yeast Anticancer Drug Screen. Data for the mlh1 rad18 strain (AID 175); details: S. cerevisiae mlh1 rad18 strain growth inhibition, stronger effect = higher value
Outline: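 Inhibition values reflect reduced growth of mutant yeast versus vehicle-treated controls following compound exposure; the mutations affect DNA damage repair.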

[7] = at 5.0 µM (retest, dose inferred, filed as 0.5)
[8] = at 50.0 µM (retest, dose inferred, filed as 5.0)

SMILES | growth inhibition [1, 7] | growth inhibition [1, 8] | growth inhibition ([1]; at 50.0 µM) | growth inhibition [2, 7] | growth inhibition [2, 8] | growth inhibition ([2]; at 50.0 µM) | growth inhibition [3, 7] | growth inhibition [3, 8] | growth inhibition ([3]; at 50.0 µM) | growth inhibition [4, 7] | growth inhibition [4, 8] | growth inhibition ([4]; at 50.0 µM) | growth inhibition [5, 7] | growth inhibition [5, 8] | growth inhibition ([5]; at 50.0 µM) | growth inhibition [6, 7] | growth inhibition [6, 8] | growth inhibition ([6]; at 50.0 µM)
COc1cccc(/C=C(\NC(=O)c2ccccc2)c2nc3ccccc3s2)c1 | 64% | 96% (active) | 98.3% (active) | 18% | 96% (active) | 98.2% (active) | 53% | 97% (active) | 98.8% (active) | 13% | 97% (active) | 97.7% (active) | 29% | 97% (active) | 97.4% (active) | 25% | 96% (active) | 98.3% (active)
Cc1ccc(NN)cc1 | 23% | 97% (active) | 83.8% (active) | 0% | 69% | 40.7% | 26% | 46% | 70.3% (active) | 4% | 75% (active) | 21.1% | 3% | 96% (active) | 52.6% | 11% | 94% (active) | 80.5% (active)
[N-]=[N+]=CC(=O)CCC(NC(=O)OCc1ccccc1)C(=O)OCc1ccccc1 (stereo not given) | 96% (active) | 99% (active) | 91.2% (active) | 97% (active) | 100% (active) | 93.1% (active) | 96% (active) | 99% (active) | 90.5% (active) | 96% (active) | 99% (active) | 90.9% (active) | 97% (active) | 100% (active) | 89% (active) | 97% (active) | 98% (active) | 90.8% (active)
COc1ccc(/C=N/N=c2\[nH][nH]/c(=N\N=C\c3ccc(OC)c4ccccc34)c3ccccc23)c2ccccc12 | 15% | 34% | 57.6% | 0% | 59% | 47.5% | 4% | 76% (active) | 86.9% (active) | -7% | 28% | 37.6% | 0% | 78% (active) | 33.4% | 12% | 85% (active) | 65%
CC(=O)[O-].O=C(N/N=C/c1ccccc1[O-])c1ccccc1.[Zn+2] | -3% | 61% | -2.05% | 6% | 89% (active) | 14.6% | 1% | 86% (active) | 55.8% | -5% | 32% | -16.9% | -10% | 70% (active) | 0.3% | 9% | 91% (active) | 32%
CN(C)c1ccc(C(c2ccc(N(C)C)cc2)c2cccc([N+](=O)[O-])c2)cc1 | -2% | -3% | -11.2% | -3% | -13% | 0.2% | -2% | -1% | -2.45% | -8% | -33% | 14.9% | 43% | 26% | 50.1% | -2% | -12% | 7.9%
Fc1ccc2nncc(SCc3ccccc3)c2c1 | 1% | 97% (active) | 97.9% (active) | 10% | 99% (active) | 97.2% (active) | 11% | 98% (active) | 93.2% (active) | 3% | 95% (active) | 91.5% (active) | 2% | 97% (active) | 97% (active) | -2% | 98% (active) | 95.5% (active)
c1ccc([P+](Cc2ccc(C[P+](c3ccccc3)(c3ccccc3)c3ccccc3)s2)(c2ccccc2)c2ccccc2)cc1 | 35% | 90% (active) | 80% (active) | 33% | 96% (active) | 80.3% (active) | 37% | 98% (active) | 80.7% (active) | 17% | 77% (active) | 67.4% | 47% | 96% (active) | 81% (active) | 43% | 96% (active) | 75.8% (active)
CC/C(=C1\C=CC(=O)S1)C(CC)c1ccc(OC(C)=O)cc1 (stereo not given) | -14% | 99% (active) | 99.2% (active) | -11% | 99% (active) | 89.3% (active) | -7% | 98% (active) | 99.3% (active) | 0% | 99% (active) | 70.2% (active) | -25% | 99% (active) | 93.9% (active) | -4% | 99% (active) | 99.3% (active)
COC(=O)c1nc(NC#N)[nH]c(=O)c1CCCCCc1cnc(NC#N)nc1 | -3% | 1% | -2.4% | -2% | -2% | 4.05% | -1% | 4% | -3.25% | -4% | 1% | 7% | 0% | -1% | -0.4% | 0% | -2% | -6.1%
O=C(NCc1ccccc1)N1CCN(c2ccccc2)C1=O | -3% | 3% | 47% | -3% | -5% | 2.65% | -3% | -1% | -2.15% | -4% | 13% | 36.5% | 4% | 12% | 6.95% | -4% | -4% | 11.7%
CCCN(CCC)c1ccc(Cc2ccc(N(CCC)CCC)cc2N)c(N)c1 | -3% | 96% (active) | 97.8% (active) | -5% | 98% (active) | 98.3% (active) | -6% | 99% (active) | 44.5% | -1% | 91% (active) | 97% (active) | -1% | 96% (active) | 96.8% (active) | -5% | 95% (active) | 98.1% (active)
O=c1c2ccccc2sc2c([N+](=O)[O-])ccc(NCCNCCO)c12 | 57% | 98% (active) | 87.2% (active) | 35% | 99% (active) | 92.1% (active) | 18% | 98% (active) | 86.7% (active) | 25% | 98% (active) | 87.2% (active) | 21% | 99% (active) | 88.5% (active) | 35% | 98% (active) | 83.3% (active)
CC(C)c1cc2c(cc1O)C[C@@]1(O)CCCC(C)(C)C1CC2 (stereo not given in full) | 8% | 97% (active) | 90.6% (active) | 3% | 97% (active) | 92.3% (active) | 3% | 92% (active) | 91.2% (active) | -16% | 96% (active) | 90% (active) | 7% | 96% (active) | 91.2% (active) | 10% | 95% (active) | 90.2% (active)
Fc1ccccc1CN1COc2c(cc(Cl)c3cccnc23)C1 | 11% | 71% (active) | 99% (active) | -1% | 43% | 99.4% (active) | 2% | 98% (active) | 99.5% (active) | 1% | 98% (active) | 99.1% (active) | -11% | 99% (active) | 99.2% (active) | 5% | 98% (active) | 99.3% (active)
COc1cc(CC#N)c(NC(C)=O)cc1OC | 0% | -4% | -2.3% | -41% | -3% | 28.6% | 0% | -2% | -8.45% | 1% | -2% | 41% | -7% | -7% | 6.05% | -1% | -3% | 9.1%
O=C1c2cc(Br)ccc2NC1(c1c[nH]c2ccccc12)c1c[nH]c2ccccc12 | 98% (active) | 95% (active) | 91.8% (active) | 58% | 90% (active) | 94.8% (active) | 99% (active) | 96% (active) | 94.6% (active) | 98% (active) | 94% (active) | 93.2% (active) | 95% (active) | 95% (active) | 93.8% (active) | 99% (active) | 95% (active) | 92.8% (active)
CCCCCCCCCCN(CCCCCCCCCC)C1CC(OC2CC(O)(C(O)CO)Cc3c(O)c4c(c(O)c32)C(=O)c2c(OC)cccc2C4=O)OC(C)C1O (stereo not given) | 15% | 87% (active) | 43.5% | 8% | 94% (active) | 93.5% (active) | 10% | 93% (active) | 5.25% | 7% | 88% (active) | 81.8% (active) | 14% | 90% (active) | 90.8% (active) | 17% | 87% (active) | 90.5% (active)
COc1ccc2c(c1)C(=O)/C(=C/c1ccc([N+](=O)[O-])o1)CO2 | 15% | 99% (active) | 97.2% (active) | 10% | 100% (active) | 38.2% | 33% | 100% (active) | 98.1% (active) | 15% | 99% (active) | 57.1% | 15% | 99% (active) | 89.8% (active) | 78% (active) | 99% (active) | 98.2% (active)
CN(NC(=O)/C(=C/c1ccc2c(c1)OCO2)NC(=O)c1ccccc1)c1ccnc2cc(Cl)ccc12 | -7% | -10% | 89.7% (active) | -15% | -2% | 46% | -9% | -15% | 78% (active) | 22% | 11% | 55.6% | 8% | 33% | 72.2% (active) | 10% | 11% | 87.7% (active)
